# Source: the supplement of paper PMC3334620
# Over roughly 33,000 sequences, “E-score (-0.5 to 0.5)” has its median near -0.017; the highest 2% begin near 0.3. The entries come from a sample that favours the highest values as a whole.
# Target: T1, Sut1 (UniProt P53032)
# T1 sequence: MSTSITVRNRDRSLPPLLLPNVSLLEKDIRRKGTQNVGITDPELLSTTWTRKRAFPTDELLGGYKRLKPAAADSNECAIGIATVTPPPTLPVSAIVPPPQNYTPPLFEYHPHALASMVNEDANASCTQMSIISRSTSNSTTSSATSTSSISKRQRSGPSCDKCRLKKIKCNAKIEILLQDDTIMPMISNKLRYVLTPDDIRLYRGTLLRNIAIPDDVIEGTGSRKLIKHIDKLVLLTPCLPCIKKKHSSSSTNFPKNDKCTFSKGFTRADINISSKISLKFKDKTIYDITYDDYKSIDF
# Test: PBM E-score (8-mer binding enrichment) (E-score (-0.5 to 0.5)); higher = stronger / more preferred TF binding
# Details: protein concentration: 200 nM; construct: GST-full length
# Protocol: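 Universal 'all 10-mer' protein binding microarrays (Agilent AMADID 015681) probed with GST-tagged S. cerevisiae TFs (full-length or DBD) made by in vitro transcription/translation (PURExpress), about 100-200 nM. Bound TF was detected with fluorescent anti-GST. Each ungapped 8-mer (which stands for itself and its reverse complement) is scored by the PBM enrichment score (E-score), a modified Wilcoxon-Mann-Whitney statistic from -0.5 to +0.5, computed with the Universal PBM Analysis Suite. Scale: above 0.35 generally sequence-specific binding.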
row,Sequence,PBM E-score
1,GCCGAAAA,0.263
2,AGTATCAG,-0.0501
3,CTTAATAA,0.217
4,CTCGGATC,0.204
5,AATGGCAA,0.0477
6,AGCCACCG,-0.122
7,TCCATGAA,0.131
8,ACCTTGAC,-0.143
9,CCCCGGAC,0.357
10,AAATATTC,0.207
11,AAAATATA,0.267
12,GACTCCTA,0.0134
13,AGTTTATC,0.17
14,CAAACTCG,-0.013
15,CTGGTTCA,-0.0784
16,CATAAAAA,0.161
17,TCACTCAA,0.0178
18,CCAGAAAC,-0.0561
19,GAAGTTTA,0.319
20,CCCTCCGC,-0.318
21,GATAATTA,0.216
22,CACCGGCC,-0.231

row,Sequence,PBM E-score
1,TCGGAACA,0.303
2,ATTTTATG,0.13
3,ATAAAATC,0.162
4,GGAGCGAA,0.0455
5,ACACAACA,0.128
6,CTAGCCTC,-0.268
7,CATCTAAG,-0.107
8,AGTGGCAT,-0.231
9,CACCGTAA,0.0107
10,GCCACTCA,-0.126
11,GAACTGTC,0.00324
12,AGAATACA,0.117
13,AGGAAAGA,0.0593
14,AAACAAAG,0.322
15,CTACAAAC,0.0828
16,AAAATTTT,0.236
17,TGTCCTAA,-0.0608
18,TATAATAA,0.298
19,CGTACTCA,0.0162
20,ATGTAATA,0.307
21,CTACGGAC,0.169
22,GTTGTTGA,0.0996

row,Sequence,PBM E-score
1,CGCCGATA,-0.197
2,GCCGGCGC,0.089
3,AATTAATT,0.206
4,ACAGCGTG,-0.171
5,GCAACGGA,0.306
6,TACGGAGA,0.32
7,AGTAATTC,0.307
8,CCGATAAA,0.343
9,AGTATAAC,0.185
10,ATTTCGGC,0.0959
11,ATTCGGAA,0.262
12,CGTGAAGA,-0.026
13,AATGATAA,0.299
14,CCAAAAGG,-0.0868
15,ATCCGGCA,-0.166
16,AGTAACTC,0.115
17,ACATATAC,0.088
18,ATTAATGA,0.267
19,ATACAAAT,0.312
20,AAACTATT,0.24
21,ACTCCGTG,0.473
22,ACCTCCGC,-0.104

row,Sequence,PBM E-score
1,AATATTAA,0.263
2,GCCGAGGA,0.1
3,CTCGTTCA,-0.205
4,ACTCCCGG,0.174
5,AAAATAGA,0.319
6,ATAAATAC,0.275
7,TGTCTCAA,-0.115
8,CCGAGTTC,0.0827
9,GAACAGAC,0.0707
10,AGCGGACT,0.406
11,CTTCGGAA,0.335
12,AAACTGAA,0.171
13,AGCGGACA,0.107
14,GCGAACGA,0.0664
15,GAACCGGC,-0.0738
16,CAACCGGG,-0.129
17,CGAGAGCC,-0.161
18,CACTCCCG,-0.0356
19,ATACCGGG,0.0371
20,AGTGTAGC,-0.123
21,AATAGAGC,0.0828
22,CCGGAACA,0.304

row,Sequence,PBM E-score
1,GGGACATA,-0.0931
2,AGGCCATC,-0.149
3,GTCTCGTA,-0.0582
4,CTCCGAAC,0.468
5,AGCCAAAT,0.14
6,ACCCCGAA,0.332
7,GGACTTAA,0.326
8,AGCGTCAT,-0.0756
9,ATAAAGAG,0.0458
10,ACCGGAAA,0.268
11,AAAATCGC,0.159
12,CTCTGTGA,-0.105
13,CACACCGG,0.0539
14,TATACTGA,0.292
15,GGACCGTA,-0.172
16,CAGCCTGC,-0.224
17,CATACGGA,0.303
18,ATGTGATC,0.144
19,CGACGGAC,0.349
20,GTGAACCA,0.00963
21,CGTCCGAC,-0.14
22,GTTTGGTA,0.178
